Consider 61 compounds from PubChem BioAssay AID1903 (Southern Research Specialized Biocontainment Screening …, 2009).

Hit rate of the full screen: of about 310,000 compounds, about 1,200 (0.39%) were called active. How the calls were made is not given here. The list is a sample of the results. Measured potencies and affinities stand elsewhere.

The assay deals with Large T antigen (Simian virus 40) (UniProt P03070). Put plainly: TAg ATPase/helicase activity blockers – biochemical (AID 1903). The following applies: SV40 large T antigen ATPase/helicase inhibition assay; at 20 µM; stronger effect = higher value.
Chain of Large T antigen (Simian virus 40) (P03070 whole entry, looked up): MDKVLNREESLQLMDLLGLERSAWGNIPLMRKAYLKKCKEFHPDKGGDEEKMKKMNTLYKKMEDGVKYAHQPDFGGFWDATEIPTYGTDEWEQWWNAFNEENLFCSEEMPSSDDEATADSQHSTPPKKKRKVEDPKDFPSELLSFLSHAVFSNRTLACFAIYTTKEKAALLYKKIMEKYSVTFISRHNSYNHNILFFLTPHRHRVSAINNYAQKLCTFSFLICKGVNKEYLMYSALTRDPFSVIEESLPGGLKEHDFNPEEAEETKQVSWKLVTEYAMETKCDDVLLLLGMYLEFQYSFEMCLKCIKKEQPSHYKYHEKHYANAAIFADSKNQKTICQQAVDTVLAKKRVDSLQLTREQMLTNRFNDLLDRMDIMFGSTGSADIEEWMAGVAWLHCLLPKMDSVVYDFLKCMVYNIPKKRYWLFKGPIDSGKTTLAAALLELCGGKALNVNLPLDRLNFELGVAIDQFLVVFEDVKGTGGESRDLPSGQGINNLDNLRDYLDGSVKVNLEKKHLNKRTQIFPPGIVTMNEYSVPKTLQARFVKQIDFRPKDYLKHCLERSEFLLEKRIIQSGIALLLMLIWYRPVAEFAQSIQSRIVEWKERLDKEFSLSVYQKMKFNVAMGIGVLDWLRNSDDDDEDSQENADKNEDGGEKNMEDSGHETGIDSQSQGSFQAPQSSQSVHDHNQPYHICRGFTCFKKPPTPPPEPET
A word on the inhibition: it is the relative decrease from the control value, in per cent. In the case of `COc1ccc(/C=C2/SC(=S)N(CCCC(=O)Nc3ccc(O)cc3)C2=O)cc1`, the inhibition was 5.12% (inactive).
For `COc1cc(/C=C2\C(=O)ON=C2c2ccccc2)cc(Cl)c1O` the value was 32.2% (inactive).
Regarding `O=C1ON=C(c2ccccc2)/C1=C/c1ccco1`, the inhibition was 36.5% (inactive).
As for `COc1cc(/C=C2\C(=O)ON=C2c2ccccc2)cc(OC)c1OC`, the inhibition was 9.78% (inactive).
With `O=C1ON=C(c2ccccc2)/C1=C/c1ccc(O)cc1`, the inhibition is 48% (inactive).
As for `O=C1ON=C(c2ccccc2)/C1=C/c1cccnc1`, the inhibition was 1.23% (inactive).
For the compound `O=C1ON=C(c2ccccc2)/C1=C/c1ccccc1`, the inhibition was 48.5% (inactive).
Regarding `COc1ccc(/C=C2\C(=O)ON=C2c2ccccc2)cc1`, the inhibition was 72.8% (inactive).
Turning to `O=C1ON=C(c2ccc(Cl)cc2)/C1=C/c1ccc(O)cc1`, the inhibition was 34.8% (inactive).
Regarding `CCc1ccc(C(=O)OCC(=O)NCCNC(=O)COC(=O)c2ccc(CC)cc2)cc1`, the inhibition was 4.49% (inactive).
Take `CCC(C)[C@H](N)c1cn([C@@H](Cc2ccc(O)cc2)C(=O)N2CCNCC2)nn1` (stereo partly specified): the inhibition is 3.28% (inactive).
For `NC(=O)C1CCN(C(=O)Cc2ccc([N+](=O)[O-])cc2)CC1` the value was 21.5% (inactive); for `O=C(Nc1cc(F)ccc1F)C1CCN(S(=O)(=O)c2cccc3nonc23)CC1`, 9.1% (inactive).
Next, `CCCS(=O)(=O)c1c(S(=O)(=O)CCC)c2ccc(C(N)=O)cn2c1C(=O)c1ccc(F)cc1`: 24% (inactive).
Turning to `COCC(C)NC(C(=O)Nc1ccc(Cl)c([N+](=O)[O-])c1)c1ccccc1` (stereo unspecified), the inhibition is 0.39% (inactive).
With `CC1(C)CC(C(=O)NCCC(c2ccccc2)c2ccco2)CCO1` (stereo unspecified), the inhibition is 3.84% (inactive).
For `CC(=O)Nc1nonc1-c1nc2ccccc2n1CCC(C)C` the value was -3.72% (inactive).
With `CCCCOc1cccc(C(=O)N(Cc2ccccc2)C2CCS(=O)(=O)C2)c1` (stereo unspecified), the inhibition was -0.72% (inactive).
For `CC1CCN(C(=O)N[C@@H](Cc2ccccc2)C(=O)O)CC1` the value was 0.13% (inactive).
Regarding `O=C1C2C3CCC(O3)C2C(=O)N1c1cccc(O)c1` (stereo unspecified), the inhibition was -1.61% (inactive).
For `COc1cccc(C(=O)Nc2nnc(-c3ccccc3)s2)c1OC` the value was 13.1% (inactive).
Consider `O=C(Nc1ccncc1)C1CC(=O)N(c2ccc(F)cc2)C1` (stereo unspecified), for which the inhibition is 12.3% (inactive).
For `COC(=O)C1=C(C(=O)OC)[C@@H]2N(C)c3ccc(OC)cc3[C@@]23C[C@@H](C(=O)OC)N(C(=O)c2ccco2)C3=N1` the value was 27.8% (inactive); for `COc1ccc(/C=C2/C(=O)ON=C2c2ccccc2)cc1OC`, 12.2% (inactive).
Turning to `COc1ccc(/C=C2\C(=O)ON=C2c2ccccc2)cc1OC`, the inhibition is 53.9% (inactive).
`Cc1ccc(C)c(NC(=S)NC(NC(=O)Cc2ccccc2)C(Cl)(Cl)Cl)c1` (stereo unspecified): the inhibition is 5.58% (inactive).
Consider `CC1CCCCN1CCCNC(=O)C1CCN(c2nnc(-n3cccc3)s2)CC1` (stereo unspecified), for which the inhibition is 6.84% (inactive).
Next, `Cc1ccc(C)n1-c1nnc(N2CCC(C(=O)NCCCN3CC(C)CC(C)C3)CC2)s1` (stereo unspecified): -2.68% (inactive).
Next, `CCOc1ccc(CCNC(=O)C2CCN(c3nnc(-n4cccc4)s3)CC2)cc1`: 7.09% (inactive); `CCN1CCN(CCCNC(=O)C2CCN(c3nnc(-n4cccc4)s3)CC2)CC1`: 12.4% (inactive); `CCC1CCCCN1CCCNC(=O)C1CCN(c2nnc(-n3cccc3)s2)CC1` (stereo unspecified): 8.7% (inactive).
Consider `CC1CC(C)CN(CCCNC(=O)C2CCN(c3nnc(-n4cccc4)s3)CC2)C1` (stereo unspecified), for which the inhibition was 7.41% (inactive).
For `O=C(NC1CC(=O)N(c2ccc3c(c2)OCCO3)C1)N1CCCCC1` (stereo unspecified) the value was 11.8% (inactive).
As to `CCN(CC)S(=O)(=O)c1ccc(S(=O)(=O)N2CCN(CCC#N)CC2)cc1`, the inhibition is 2.53% (inactive).
Consider `CCCc1nc2ccc(NC(C)=O)cc2c(=O)n1Cc1ccccc1Cl`, for which the inhibition is 19.8% (inactive).
As for `CC1CCCCC1NC(=O)/C(C#N)=C/c1ccc(F)c(F)c1` (stereo unspecified), the inhibition is -0.71% (inactive).
Take `CC(=O)N1N=C(c2ccc(NS(C)(=O)=O)cc2)CC1c1ccc2nccnc2c1` (stereo unspecified): the inhibition is 8.1% (inactive).
`O=C(O)C1CC=CCC1C(=O)NC1CCCCC1` (stereo unspecified): the inhibition is 20.5% (inactive).
On to `Cn1cnc([N+](=O)[O-])c1Sc1nnc(-c2cccnc2)n1C`, for which the inhibition is 7.52% (inactive).
As for `CCn1ncc([N+](=O)[O-])c1C(=O)n1nc(C)cc1C`, the inhibition was 18.1% (inactive).
For `Cc1onc(-c2ccccc2Cl)c1C(=O)OCC(=O)Nc1cccc(S(=O)(=O)N2CCOCC2)c1` the value was 4.68% (inactive); for `O=C(CCn1cnc2ccccc21)N/N=C/c1ccccc1O`, 14.7% (inactive); for `CN(C)c1ccc(/C=N/NC(=O)C[n+]2ccccc2)cc1`, 17.6% (inactive).
`COc1ccc(/C=N/NC(=O)CC(=O)N/N=C/c2ccc(OC)cc2)cc1`: the inhibition is -38% (inactive).
Regarding `O=C(N/N=C/c1cccc(O)c1)c1csc2ccccc12`, the inhibition was 9.57% (inactive).
Turning to `C/C(=N\NC(=O)c1csc2ccccc12)c1ccc(O)cc1`, the inhibition was 26.5% (inactive).
For `O=C(CC(=O)N/N=C/c1ccc(F)cc1)N/N=C/c1ccc(F)cc1` the value was 10.6% (inactive); for `O=C(C[n+]1ccccc1)N/N=C/c1ccc(F)cc1`, 8.34% (inactive); for `COc1ccc(/C=N/NC(=O)CCn2cnc3ccccc32)cc1`, 2.3% (inactive).
For `CC(C)Cn1cc(C(=O)N2CCN(c3ccccn3)CC2)c2c3ccccc3n(C)c2c1=O`, the inhibition is 1.5% (inactive).
Turning to `COc1nc(NC(=O)c2ccc(F)cc2)nc(OC)c1-c1ccccc1`, the inhibition was 6.25% (inactive).
With `COc1ccc(-c2csc(NC(=O)CN3C(=O)NC4(CCCC4)C3=O)n2)cc1OC`, the inhibition was 23.8% (inactive).
For `CCCOc1ccc(-c2nc(C#N)c(NCC3CCCO3)o2)cc1` (stereo unspecified), the inhibition was 3.05% (inactive).
As to `O=C(CSc1nc2ccccc2s1)NCCCN1CCOCC1`, the inhibition was -10.3% (inactive).
Next, `COc1ccc(CCC(=O)NC2=NCCS2)cc1OC`: 13.6% (inactive); `O=C(Nc1ccc2c(c1)OCCO2)c1ccco1`: 30.4% (inactive).
In the case of `CCOC(=O)CSc1nc2sc3c(c2c(=O)n1C1CCCCC1)CCN(C)C3`, the inhibition was 24.2% (inactive).
As to `CCC(NC(=O)c1cc(COc2ccc(Cl)cc2OC)on1)c1ccncc1` (stereo unspecified), the inhibition is 7.95% (inactive).
Regarding `CCn1c(CC(=O)Nc2ccc(C)c(Cl)c2)nnc1SCc1ccc(Cl)c(Cl)c1`, the inhibition was 2.82% (inactive).
Regarding `O=[N+]([O-])c1ccc(Cl)c2c1C1C=CCC1C(c1ccccn1)N2` (stereo unspecified), the inhibition is 21.7% (inactive).
Take `CC(C)C1Nc2c(O)cc(Cl)c([N+](=O)[O-])c2C2C=CCC21` (stereo unspecified): the inhibition is 21.4% (inactive).
